# HT1080 IDH1KD tx: HT-1080 IDH1 knockdown cell toxicity (counter line) | Potency, µM (highest dose often 46.1 µM), most hits filed as cytotoxic | HT-1080 IDH1 knockdown viability, ATP luminescence, 48 h | 2% of 360,000 active
#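 IDH1KD HT-1080 cells, 750/well, RPMI + 5% FBS; compound pinned after 2 h settling; 48 h, 37 °C; CellTiter-Glo luminescence; % activity normalised to DMSO and no-cell wells; curves fitted, classed by r2 and efficacy.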
# DT40 TDP1 CPT: growth inhibition of DT40 Tdp1-/-;hTDP1 cells with camptothecin (screen for TDP1 inhibitors); Potency, µM (top dose mostly 46.2 µM), usual class: inhibitors; 12% of 420,000 active; AID 686979; chicken DT40 Tdp1-/-;hTDP1 cells + 20 nM CPT, ATP luminescence, 48 h; further: nearly all actives have a fitted effect of over 55% in size
#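 Chicken DT40 Tdp1-/- cells stably complemented with human TDP1 were seeded at 400 cells/well in medium containing 20 nM camptothecin, exposed to pin-transferred compounds, and grown at 37 °C for at least 48 hr. Viability was read as ATP luminescence.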
# IL1B secr inh: inhibitors of inflammasome signaling (IL-1 beta secretion); activity change, % at 57.5 µM; AID 743279; 4.7% of 360,000 active; THP-1 LPS/ATP IL-1B secretion, AlphaLISA, 16 h; hits give low values; in the data active means activity change below about -50%; inconclusive means mostly about -30% to -49%
#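 THP-1 cells pretreated 1 hr with compounds (up to 57.5 uM final), then stimulated with LPS (250 ng/mL final) plus ATP (1.25 mM final); secreted IL-1B measured by AlphaLISA after 16 hr, decreased signal indicating inhibition.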
# HT1080-NT tox: kills 2HG-producing HT-1080-NT fibrosarcoma cells; HT-1080-NT fibrosarcoma viability, CellTiter-Glo ATP luminescence, 48 h; Potency, µM (top dose mostly 46.1 µM), usual class: cytotoxic; 1.6% of 360,000 active; AID 686970;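 further: NT is the 2HG producing partner of a matched IDH1 knockdown line; nearly all actives have a fitted effect of over 55% in size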
#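 Compounds were tested in concentration-response format on HT-1080-NT cells for 48 hours at 37 degrees C. Cell viability came from CellTiter-Glo luminescence; curves were classified by r2, response magnitude and activity.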
# DT40 TDP1 no CPT: qHTS for Inhibitors of human tyrosyl-DNA phosphodiesterase 1 (TDP1): qHTS in cells in absence of CPT; 15% of 420,000 active; Potency, µM (titrated, usually from 46.2 µM), most hits filed as inhibitors; DT40 Tdp1-/- hTDP1 cells, no CPT, ATP luminescence, 48 h; further: nearly all actives have a fitted effect of over 55% in size
#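 Chicken DT40 Tdp1-/- cells stably complemented with human TDP1 were seeded at 400 cells/well with DMSO in place of 20 nM camptothecin. After compound pinning, cells grew at least 48 hr at 37 °C; viability read by CellTiter-Glo luminescence.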
# A number is an active result; n = inactive; u = inconclusive; x = no result shown; ! = a repeat was not active; [ ] = another dose, or the depositor's remark. The list is not random: actives were taken first. Their share in the collection is about 19%. Unless noted, the call rests on the fitted dose curve; in most records, active means well fitted curve in the direction sought with a large enough effect; inconclusive means small, poorly fitted or top-dose-only effect, or another doubt; inactive means no such curve, though single readings can be large; an effect the other way counts as inactive or inconclusive.
SMILES,HT1080 IDH1KD tx,DT40 TDP1 CPT,IL1B secr inh,HT1080-NT tox,DT40 TDP1 no CPT
Cc1ccc(C(=O)c2cn(Cc3ccccc3)c3cc4c(cc3c2=O)OCCO4)cc1,x,21µM,x,x,u
COc1ccc(C(=O)c2cn(Cc3cccc(C)c3)c3cc4c(cc3c2=O)OCO4)cc1,x,16µM,x,x,26µM
COc1ccc(-c2nc(S(=O)(=O)c3ccccc3)c(N3CCOCC3)o2)cc1,n,n,n,n,n
CSc1ccccc1NC(=O)CCS(=O)(=O)c1nc(-c2ccc3c(c2)OCO3)cc(C(F)(F)F)n1,x,8.2µM,x,x,18µM
CCCN(CC(=O)Nc1ccccc1C)C(=O)c1ccc(-c2ccc([N+](=O)[O-])cc2)o1,n,u,n,n,21µM
C/C(=N/NC(=O)c1ccncc1)c1ccc(NC(=O)c2ccccc2)cc1,n,n,n,n,n
Cc1cc(SCn2nnc3ccccc3c2=O)nc2ccccc12,n,n,n,n,n
CCc1ccc(NC(=O)c2cnn(-c3ccccc3)c2-n2cccc2)cc1,x,18.4µM,x,x,u
CC(C)NC(=O)Nc1ccc2c(c1)C(=O)N([C@@H](C)CO)C[C@H](C)[C@H](CN(C)S(=O)(=O)c1ccccc1)OCCCC[C@H](C)O2,n,18µM,n,n,12µM
CCOC(=O)N1CCc2c(sc3c2c(=O)n(CCc2ccccc2)c(=O)n3Cc2cc(C)ccc2C)C1,x,n,x,x,n
CCOCCCNC(=O)c1ccc(-n2c(=S)[nH]c3ccccc3c2=O)cc1,n,n,n,n,n
COc1ccc(C2=CC(=O)C[C@H](COCc3ccccc3)N(C(=O)OC(C)(C)C)O2)cc1,n,u,u,n,18µM
O=C1c2cccc3cccc(c23)C(=O)N1Cc1ccccn1,n,n,n,n,n
Cc1ccc2[nH]c(-c3ccccc3)cc(=O)c2c1,1.03µM,0.82µM,n,0.731µM,0.651µM
CCOC(=O)c1sc(N(Cc2ccccc2)C(=O)CCl)nc1C,18.4µM,u,-100.6,u,20.6µM
Cc1occc1C(=O)Nc1cccc(-c2nc(CNC(=O)c3ccc4ccccc4n3)c(C)o2)c1,x,8.2µM,x,x,6.5µM
CCOC(=O)C1(CCCc2ccccc2)CCN(C(=O)c2cc(C)nn2CC)CC1,n,18.4µM,n,u,9.2µM
Cc1nc2cnc(N(C)C)nc2n(C)c1=O,x,n,x,x,n
CCOC(=O)N1CCN(C(=O)C2CCC(=O)N(Cc3ccccc3OC)C2)CC1 (stereo not given),n,n,n,n,n
O=C1CCCC(O)=C1C=Nc1ccc(O)cc1,n,u,n,n,26µM
Cc1ccc(NC(=O)CSCC(=O)N(C)CC(=O)Nc2c(C)cccc2C)cc1,n,n,n,n,n
Cc1cccc(NC(=O)c2nc[nH]c2C(=O)NC[C@@H](C)O)c1,n,n,n,n,n
CCOC(=O)c1cnc2ccc(C(=O)OC)cc2c1Nc1ccc(OCc2ccccc2Cl)cc1,x,n,x,x,u
CN(Cc1cccnc1)Cc1cn(C)nc1-c1cccc(Cl)c1,n,u,n,n,15.8µM!
Cc1cccc(CN2Cc3cccc4c3[C@H](C=CC4)CC2=O)c1,x,15.8µM,x,x,20µM
SMILES,HT1080 IDH1KD tx,DT40 TDP1 CPT,IL1B secr inh,HT1080-NT tox,DT40 TDP1 no CPT
O=C(Nc1ccc(Br)cn1)c1ccc(COc2c(F)c(F)cc(F)c2F)o1,n,n,n,n,n
C/C(=N\NC(=O)c1cc(-c2cccc([N+](=O)[O-])c2)n[nH]1)c1ccccc1O,23.1µM,u,n,u,u
CC1(C)CC(N2CCCC2)=CC(=[N+]2CCCC2)C1,u,0.41µM,n,u,0.29µM
O=C(COC(=O)c1cccc(S(=O)(=O)N2CCOCC2)c1)NCc1ccccc1,n,n,n,n,n
CCCc1cc(=O)[nH]c(SC(C)C(=O)N2c3ccccc3CC2C)n1 (stereo not given),n,n,n,n,n
Cc1ccc(NC(=O)C(Cc2ccccc2)n2cccc2)cc1C (stereo not given),x,11.6µM,x,x,16.4µM
Cc1ccc(-c2ccccc2[C@@H]2C[C@H]3CN(C)C(=O)[C@]34CCCN24)o1,n,n,n,n,n
COc1cc(OC)cc(N(C(=O)c2ccco2)C(C(=O)NC2CCCC2)c2ccc(N3CCOCC3)cc2)c1 (stereo not given),n,n,n,n,n
CCOC(=O)N1CCN(C(=O)c2c(Cl)cnn2C)CC1,n,n,n,n,n
O=C(Nc1ccc(OC(F)F)c(Cl)c1)C(c1ccccc1)c1ccccc1,16µM,u,-62,u,18µM
c1cc(-c2sc(-c3ccncc3)c(-c3ccncc3)c2-c2ccncc2)ccn1,n,u,x,n,10.3µM
CC(Oc1ccc(Br)cc1)C(=O)NCC(c1cccs1)N1CCOCC1 (stereo not given),n,n,n,n,u
CCN(Cc1ccccc1)C(=O)CN1C(=O)COc2ccc(S(=O)(=O)N3CCOCC3)cc21,x,u,x,x,n
FC(F)(F)c1cnc(NNC(=S)Nc2ccc(Cl)cc2)c(Cl)c1,u,10.3µM,-98.5,u,13µM
COc1ccc(N(C(=O)Cc2cccs2)C(C(=O)NC2CCCC2)c2ccncc2)cc1 (stereo not given),n,u,n,n,u
CCc1cccc(CC)c1NC(=O)COC(=O)c1ccccc1-c1nc2ccccc2s1,n,21µM,n,n,16µM
COc1ccc(-n2c(SCC(=O)Nc3nccs3)nnc2-c2ccc(Cl)cc2)cc1,n,n,n,n,n
COc1ccc(C(CNC(=O)c2cccc(S(=O)(=O)Nc3ccccc3OC)c2)N2CCCC2)cc1 (stereo not given),n,u,u,n,u
CC1(C)OC(=O)C2(Cc3ccc(Br)cc3N3CCCCC32)C(=O)O1 (stereo not given),x,n,x,x,n
CCN(CC)CCCNC(=O)c1cc2c(-c3ccc(Cl)cc3)nn(C)c2s1,23.1µM,7.31µM,-80.7,20.6µM,5.8µM
Cc1cc(NC(=O)CSc2nc(-c3ccccc3)nc3c2c(=O)n(C)c(=O)n3C)no1,n,n,n,n,n
O=C(OCc1ccccc1)c1cn(-c2ccccc2)nc1-c1ccncc1,n,n,n,n,n
CC(=O)c1ccc(N=C2NC(=O)C(CO)(CO)S2)cc1,n,n,n,n,n
CCn1cc(C(=O)O)c(=O)c2cc(F)c(N3CCN(C(=S)NC(=O)c4ccccc4Br)CC3)cc21,n,u,n,n,21µM
O=C(CN1CCN(C(c2ccccc2)c2ccccc2)CC1)NCc1ccccc1,n,n,n,n,u

# Screening data from PubChem BioAssay.
